According to PubChem BioAssay (EPA / NIEHS):
Activity calls are given as the source filed them. How the source made its calls: active means hit-call score of the fitted dose curve at least 0.9, where 1 is the maximum; inactive means score below 0.9.

experiment: Tanguay_ZF_120hpf_AXIS: Oregon State University Tanguay Lab 120 Hour Post-fertilization zebrafish Assay for Axial Malformation (AID 2284398)
Procedure: Tanguay_ZF_120hpf is a whole embryo, multiplexed endpoint assay using zebrafish larvae exposed for 120 hours post fertilization on a 96-well plate.Tanguay_ZF_120hpf_AXIS is one of one assay component(s) measured or calculated from the Tanguay_ZF_120hpf assay. It is designed to make measurements of zebrafish development as detected with brightfield microscopy of developing zebrafish embryos.Data from the assay component Tanguay_ZF_120hpf_AXIS was analyzed into 1 assay endpoints. This assay endpoint, Tanguay_ZF_120hpf_AXIS, was analyzed in the positive analysis fitting direction relative to DMSO as the negative control and baseline of activity. Using a type of morphology reporter, gain-of-signal activity can be used to understand changes in developmentals as they relate to the whole embryo. To generalize the intended target to other relatable targets, this assay endpoint is annotated to the zebrafish development intended target family, where the subfamily is body axis morphogenesis.
Zebrafish husbandry: Tropical 5D wild-type adult zebrafish were housed in at an approximate density of 1000 per 100 gallon tank at the Sinnhuber Aquatic Research Laboratory, Oregon State University, Corvallis, OR. Each tank was kept at standard laboratory conditions of 28C on a 14-h light/10-h dark photoperiod in fish water consisting of reverse osmosis water supplemented with a commercially available salt (Instant Ocean). Spawning funnels were placed into the tanks the night prior, and embryos were collected and staged. To increase bioavailability, the chorion was enzymatically removed using pronase (63.6mg/ml, >/= 3.5U/mg, Sigma-Aldrich: P5147) at 4 hours post fertilization (hpf) using a custom automated dechorionator.Chemical exposures: Six hpf dechorionated embryos were placed 1 embryo per well in a 96-well plate prefilled with 90 ul of EM using automated embryo placement systems (AEPS). Ten microliters of each row of dilution plate 2 was added to 2 exposure plates. The final DMSO concentration used was 0.64% (vol/vol). Thirty-two embryos were also exposed to 5uM trimethyltin chloride (positive control). Plates were sealed to prevent evaporation and foil covered to reduce light exposure and kept in a 28C incubator. Embryos were statically exposed until 120 hpf. At 24 hpf, embryos were assessed for photomotor response using a custom photomotor response analysis tool (PRAT) and for developmental toxicity endpoints (MO24: mortality at 24 hpf, DP: developmental progression, SM: spontaneous movement, and NC: notochord distortion). At 120 hpf, locomotor activity was measured using Viewpoint Zebralab and assessed for 13 endpoints. Zebrafish acquisition and analysis program (ZAAP), a custom program designed to inventory, acquire, and manage zebrafish data, was used to collect developmental endpoints as either present or absent (i.e., binary responses were recorded). If mortality occurred for an embryo (at either 24 or 120 hpf), the non-mortality endpoints were not measured.

SMILES | outcome
O=S(=O)(O)CCC(F)(F)C(F)(F)C(F)(F)C(F)(F)C(F)(F)C(F)(F)F | inactive
FC(F)(F)COC(OCC(F)(F)F)OCC(F)(F)F | inactive
O=C(Cl)C(F)(F)C(F)(F)C(F)(F)C(=O)Cl | inactive
FC(F)C(F)(F)COCC1CO1 (stereo not given) | inactive
FC(F)(F)C(F)(F)C(F)(F)C(F)(F)C(F)(F)C(F)(F)I | inactive
FC(F)=C(F)C(F)(F)C(F)(F)C(F)(F)C(F)(F)C(F)(F)C(F)(F)F | inactive
C[Si](C)(C)C(F)(F)C(F)(F)C(F)(F)F | inactive
OCCC(F)(F)C(F)(F)C(F)(F)C(F)(F)F | inactive
NCC(F)(F)C(F)(F)C(F)(F)C(F)(F)F | inactive
OC(O)(C(F)C(O)(O)C(F)(F)F)C(F)(F)F | inactive
